# This is a sample that favours compounds with a hit; in the whole collection about 6.5% have one here.
# MARV entry inh = qHTS for inhibitors of binding or entry into cells for Marburg Virus; Marburg virus pseudotyped entry inhibition, cell reporter; Potency, µM (highest dose often 37.8 µM), inactives show top-dose activity change, negative = inhibition, most hits filed as inhibitors; hit rate 1.8% among 300,000; calls by dose curve; tested in HEK293 cells; note: potency is the fitted concentration of half-maximal effect
# FMDV inh = High Throughput Screening for Foot and Mouth Disease Virus Antivirals; Potency, µM (doses to about 57.9 µM), for the others: at the highest dose activity change, negative = inhibition, most hits filed as inhibitors; hit rate 1.2% among 410,000; FMDV antiviral cell-based qHTS; AID 1159524, 2015; calls by dose curve; tested in HEK293T cells; note: read-out not given here; potency is the fitted concentration of half-maximal effect; nearly all actives have a fitted effect of over 45% in size
# LASV entry inh = qHTS for Inhibitors of binding or entry into cells for Lassa Virus; Lassa virus pseudotype entry inhibition, cell reporter; hit rate 1.2% among 300,000; AID 540256, 2011; Potency, µM (titrated, usually from 37.9 µM), for inactives: at the highest dose activity change, negative = inhibition, usual class: inhibitors; calls by dose curve; tested in HEK293 cells; note: potency is the fitted concentration of half-maximal effect; nearly all actives have a fitted effect of over 50% in size
# HCMV inh = qHTS Assay for inhibitors of the human cytomegalovirus (HCMV) | activity change, negative = inhibition, % at 57.5 µM | hit rate 4.5% among 410,000 | HFF cells, HCMV-luciferase reporter, 72 h; stronger effect = lower value; in the data active = activity change below about -60%; inconclusive = no clear call, values can overlap the other calls; inactive = above about -39%
#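 Inhibition of viral replication was scored as loss of reporter luminescence in HFFs infected with HCMV-luciferase (MOI 1 PFU/cell) for 72 h; compounds tested at 2 doses, normalized to buffer and Salinomycin controls.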
# VACV mCherry inh = qHTS for Stage-Specific Inhibitors of Vaccinia Orthopoxvirus: mCherry Reporter Primary qHTS | Potency, µM (doses to about 36.5 µM), without a hit: top-dose activity change, negative = inhibition, hits mostly inhibitors | AID 720579, 2013 | hit rate 0.63% among 310,000 | Vaccinia virus mCherry reporter infection, fluorescence; calls by dose curve; tested in A549 cells; note: potency is the fitted concentration of half-maximal effect; nearly all actives have a fitted effect of over 35% in size
# Vaccinia Venus = qHTS for Stage-Specific Inhibitors of Vaccinia Orthopoxvirus: Venus Reporter Primary qHTS. Vaccinia virus Venus reporter expression, fluorescence. hit rate 0.46% among 330,000. Potency, µM (top dose mostly 36.5 µM), for the others: at the top dose activity change, negative = inhibition, actives largely listed as inhibitors; calls by dose curve; tested in A549 cells; note: potency is the fitted concentration of half-maximal effect; nearly all actives have a fitted effect of over 30% in size
# The depositor's hits bear a star; i = inactive; ? = inconclusive; . = no result given; + = active, no number; [ ] = dose if it differs, or a comment. % is set by controls: 0 for no effect and ±100 for the full control effect.
SMILES,MARV entry inh,FMDV inh,LASV entry inh,HCMV inh,VACV mCherry inh,Vaccinia Venus
COc1ccc(-n2nc3c(N4CCC(C(=O)NCCc5ccccc5C)CC4)nnc(C)c3c2C)cc1,?,-28%,-15%[46.1 µM],.,-1%,-23%
O=C(NC1CCCCC1)C(c1ccco1)N(C(=O)c1csnn1)c1ccccc1 (configuration not stated),4%[46.1 µM],15%,-6%[46.1 µM],1,i,-16%
COc1cccc2c1C(=O)c1c(O)c3c(c(O)c1C2=O)C[C@@](O)(C(C)=O)C[C@@H]3O[C@H]1C[C@H](N)[C@H](O)[C@H](C)O1,0.23µM*,-15%,?,-100*,228%,i
CCN(CC)CCN(C(=O)c1ccc(S(=O)(=O)N(C)C2CCCCC2)cc1)c1nc2c(C)cccc2s1,?,?,?,23,-17%,-9%
CC(=O)N1CCOc2ccc(S(=O)(=O)NCC3CCC(C(=O)Nc4ccc(C)cn4)CC3)cc21 (configuration not stated),?,?,?,-68*,-16%,-11%
CCOC(=O)N1CCC(Nc2ncnc3c2cnn3-c2ccc(C)cc2C)CC1,.,?,.,-93*,?,?
Cn1c(-c2ccncc2)nc2cc(C(=O)N3CCCC3c3nccs3)cc(NC(=O)C3CCC3)c21 (configuration not stated),.,-5%,.,.,-9%,3%
Cc1cccc(/C(N)=N/OC(=O)N2CCOCC2)c1,23µM*,.,16µM*,-74*,?,?
COc1ccc(C(=O)NC(=S)NNC(=O)c2ccccc2O)cc1,13µM*,10%,-4%,39,13µM*,?
CC(=O)Nc1cccc(NC(=O)CSc2cn(CC(=O)N3CCCCCC3)c3ccccc23)c1,.,-22%,-29%[46.1 µM],-24,i,-17%
COc1c(O)ccc(/C=N\NC(=O)c2ccc3c(c2)OCO3)c1[N+](=O)[O-],.,51%,.,65,.,.
Cc1ccc(C(=O)NC(=S)NCc2cccnc2)cc1C,.,8%,.,?,.,.
CCN(CC(=O)Nc1cc(Cl)ccc1C)C(=O)CCS(=O)(=O)c1ccc(Cl)cc1,?,-22%,-3%,20,11µM*,?
COc1ccc(C(C)=O)cc1CSc1nnc(Nc2ccccc2)s1,18µM*,?,?,-70*,-14%,?
CCOc1ccc(CC(=O)Nc2c(C(=O)c3ccc(Cl)cc3)oc3ccccc23)cc1OCC,?,?,1%[46.1 µM],-23,-6%,-14%
Cc1cc(SCc2ccc(C(F)(F)F)cc2)nc(=O)[nH]1,.,9%,.,+,.,.
O=C(C1CCC(CNS(=O)(=O)c2ccccc2)CC1)N1CCCCC1 (configuration not stated),-29%[46.1 µM],-16%,?,4,14%,-2%
COC(=O)c1ccc(-c2cccc3c2OC(CNC(=O)/C=C/c2ccc(OC)c(OC)c2)C3)nc1 (configuration not stated),.,-4%,.,.,-26%,-26%
CCc1ccc(C2CC(=O)c3c([nH]c(C(=O)OCCOc4ccccc4)c3C)C2)cc1 (configuration not stated),?,?,?,-73*,i[7.34 µM],-16%[7.34 µM]
COc1cccc(-c2cc3c(Nc4cccc(NS(C)(=O)=O)c4)nccc3n2C)c1,.,.,.,-33,.,.
Cc1ccc2c(CNCCc3ccc(Cl)cc3)c(C(=O)O)n(Cc3ccc(F)cc3)c2c1,.,-17%,-29%[46.1 µM],-106*,-13%,-15%
CC(=O)C1=C(C)N(Cc2ccccc2)C(=O)NC1c1ccc(Br)cc1 (configuration not stated),-4%[14.2 µM],.,16%[14.3 µM],.,.,.
Clc1ccccc1-c1nccc(NCc2ccccc2)n1,.,10%,.,.,.,.
CCSc1nc2ccccc2n1C(=O)/C=C\c1ccc(OC)c(OC)c1,13µM*,13µM*,?,-98*,13µM*,?
CS(=O)(=O)N(CC(=O)Nc1ccccc1C(=O)NCc1ccco1)c1ccccc1F,1%[46.1 µM],18%,14%,-36,-11%,-10%
SMILES,MARV entry inh,FMDV inh,LASV entry inh,HCMV inh,VACV mCherry inh,Vaccinia Venus
CCO/C(=C/c1sc2ccc(OC)cc2[n+]1CCCS(=O)(=O)[O-])CC,6%,-19%,-7%,15,.,.
Cc1ccc(CN2C[C@H](Sc3ccccn3)C[C@H]2C(=O)Nc2ccc3sc(C)nc3c2)c(C)c1,.,6%,.,.,-13%,-14%
Cc1cccc(NC(=O)c2nc[nH]c2C(=O)NCc2ccccc2)c1,.,-12%,.,-61*,-16%,?
CCc1ccc(NC(=O)c2cc3c(=O)n(Cc4cccs4)ccc3nc2C)cc1,.,-17%,?,-21,-8%,-11%
Cc1csc(NC(=O)c2ccc(N3CCCC3=O)cc2)n1,1.6µM*,-78%,?,-40,.,.
COc1ccccc1C(=O)Nc1cccc(C(=O)OCc2cc(=O)n3cc(C)sc3n2)c1,.,-2%,29%[46.1 µM],?,-14%,-12%
CCOC(=O)N1CCN(Cc2nc3cc(NC(=O)CC(C)C)ccc3n2C)CC1,.,-9%,.,34,.,.
C[C@H]1Cn2cnc(C(=O)N3CCN(c4ccccc4)CC3)c2C(=O)N1,.,.,.,-10,.,.
CSCCC(NS(=O)(=O)c1ccc(Br)cc1)C(=O)OCC(=O)NC1CC1 (configuration not stated),3%[46.1 µM],8%,11%,-65*,i,-15%
COc1cc(NC(=O)Nc2cccc(-c3noc(C)n3)c2)cc(OC)c1OC,.,?,0%[46.1 µM],-77*,-7%,-13%
CCC1CCCCN1S(=O)(=O)c1ccc(NC(=O)c2cccs2)cc1 (configuration not stated),-2%,-19%,5.2µM*,-36,-13%,-9%
Cc1ccc(Cn2cc(C=O)c3ccccc32)cc1,1.4µM*,-28%,?,-29,-7%,-24%
COc1ccc(C=CC(=O)c2ccc([N+](=O)[O-])cc2)cc1,-1%[46.1 µM],24%,0%[46.1 µM],-23,-30%,2%
O=C(N/C(=C/c1ccc(Br)cc1)C(=O)N1CCOCC1)c1cccs1,0%[46.1 µM],22%,18%,-62*,i,-14%
CCN(CC)C(=O)COc1ccc(/C(C)=N/NC(=O)c2ccccc2-n2cccc2)cc1,-1%,-16%,-13%,50,i,-17%

# Source: PubChem BioAssay (National Center for Advancing Translational Sciences (NCATS))
